Screens (PubChem)
This is one part of a sample in which hits are shown more often than they occur.
Pf apPOL block = Pf-apPOL DNA polymerase inhibition; inhibition, % at 10 µM; Recombinant Pf-apPOL, molecular beacon fluorescence, 1.5 h; 210,000 tested, 0.25% active; AID 1794808
mHTT CaM bind = mHTT-calmodulin interaction abrogation; P42858; AlphaScreen His-mHTT/GST-CaM binding, luminescence; inhibition, % at 15 µM; 190,000 tested, 3.6% active;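 note: 0% = both proteins with DMSO and 100% = one protein alone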
Numbers without * were called inactive. Cut-off read from the data, not from the text of the source: active = inhibition above about 50%; inactive = the rest.

How did Cc1ccc(C(=O)Nc2ccc([N+](=O)[O-])cc2)cc1Br do in these assays?
Pf apPOL block: 0; mHTT CaM bind: -2

How did CC(C)COc1ccc2c(c1)Sc1ccccc1N2CCN(C)C do in these assays?
Pf apPOL block: -20; mHTT CaM bind: 93*

Results for O=C(c1cc2nc(-c3ccc([N+](=O)[O-])cc3)cc(C(F)(F)F)n2n1)N1CCCCCC1 ?
Pf apPOL block: -1; mHTT CaM bind: 9

Results for CCn1c(-c2ccccc2)c(C)sc1=Nc1cccc([N+](=O)[O-])c1 ?
Pf apPOL block: 3; mHTT CaM bind: 57*

What do the screens show for `Oc1ccc2cc(O)ccc2c1`?
mHTT CaM bind: -4

Results for Cc1ccc(C)c(N2CCN(C(=O)CCC(=O)N3CCCn4nc(C)cc43)CC2)c1 ?
Pf apPOL block: 1; mHTT CaM bind: 46

Results for COc1cc(C=Nc2ccc(Nc3ccccc3)cc2)ccc1O ?
Pf apPOL block: -4; mHTT CaM bind: 92*

What do the screens show for `CCC(=O)Nc1ccc(NC(=O)COc2ccc(C)c(C)c2)cc1`?
Pf apPOL block: -9; mHTT CaM bind: -5

Results for Cc1ccccc1C(=O)N1CCC(c2nc(CNC(=O)C3CC3)cs2)CC1 ?
Pf apPOL block: -4; mHTT CaM bind: -8

Results for COc1cccc2c1OC1(CCC(C)CC1)N1N=C(c3ccco3)CC21 (stereo unspecified) ?
Pf apPOL block: -16; mHTT CaM bind: 17

What do the screens show for `O=C(C1CCN(c2ccncc2)CC1)N1CCN(c2cccc(C(F)(F)F)c2)CC1`?
Pf apPOL block: 1; mHTT CaM bind: 7

How did COc1ccc(-c2cc(C(F)(F)F)n3nc(C(=O)O)c(Br)c3n2)cc1 do in these assays?
Pf apPOL block: -1; mHTT CaM bind: 65*

How did COCc1cc(CN2CCCCC2)c(O)c2ncccc12 do in these assays?
Pf apPOL block: 2; mHTT CaM bind: 100*

Results for Cc1cccc(C(=O)NCC2CCCO2)c1 (stereo unspecified) ?
Pf apPOL block: -3; mHTT CaM bind: -1

Results for O=C(Nc1nccs1)c1ccc(NC(=O)c2ccccc2[N+](=O)[O-])cc1 ?
Pf apPOL block: -3; mHTT CaM bind: 13

How did COC(=O)c1cnc2nc(C)ccc2c1Nc1ccc(Cl)cc1F do in these assays?
Pf apPOL block: -3; mHTT CaM bind: 38

How did CC1(C(=O)NCc2ccccc2)CCCN(S(=O)(=O)c2ccc(F)c(Cl)c2)C1 (stereo unspecified) do in these assays?
Pf apPOL block: 0; mHTT CaM bind: 66*

What do the screens show for `CCCCOc1ccc(C(=O)NCC2COC3(CCCC3)O2)cc1` (stereo unspecified)?
Pf apPOL block: -9; mHTT CaM bind: -2

What do the screens show for `O=C(Cc1nc(-c2ccccn2)n[nH]1)NC1CC1`?
Pf apPOL block: -12; mHTT CaM bind: 100*

What do the screens show for `Cn1c(SCC(=O)c2ccc([N+](=O)[O-])cc2)nnc1-c1ccc(N)cc1`?
Pf apPOL block: 0; mHTT CaM bind: 12

What do the screens show for `CCC/C=C/c1ccc(CN2C(C(C)C)C(=O)N(Cc3cn(Cc4ccco4)nn3)CCS2(=O)=O)cc1` (stereo unspecified)?
Pf apPOL block: -1; mHTT CaM bind: 57*

What do the screens show for `COc1ccc(C2CC(c3cccc(C)c3)=NN2C(=O)CN2CCCCC2)cc1` (stereo unspecified)?
Pf apPOL block: -2; mHTT CaM bind: 41

What do the screens show for `O=C1S/C(=C\c2ccc(O)cc2)C(=O)N1c1ccccc1`?
Pf apPOL block: 0; mHTT CaM bind: 18

How did CNC(=O)C1CN(C(=O)c2cc(OC)c(OC)c(OC)c2)CC12CCCC2 (stereo unspecified) do in these assays?
Pf apPOL block: 0; mHTT CaM bind: -8

How did COc1ccc(C(=O)Nc2ccc3c(c2)OCO3)c(OC)c1 do in these assays?
Pf apPOL block: -1; mHTT CaM bind: 2

How did Cc1ccc2nc(SC=CC(=O)c3ccc(Cl)cc3)[nH]c2c1 do in these assays?
Pf apPOL block: -8

What do the screens show for `Cc1c(Cl)cccc1-c1ccc(C(=O)Nc2nccs2)o1`?
Pf apPOL block: -5; mHTT CaM bind: 4

What do the screens show for `CN(C)c1ncncc1N1CCC(C(=O)N2CCN(c3cccc(Cl)c3)CC2)CC1`?
Pf apPOL block: -3; mHTT CaM bind: 74*

Results for CC(C)(C)C1CCC(C(=O)Oc2ccc(OC(=O)C3CCC(C(C)(C)C)CC3)cc2)CC1 (stereo unspecified) ?
Pf apPOL block: 3; mHTT CaM bind: 2

How did COc1cccc(/C=C2\Cc3ccccc3C2=O)c1OC do in these assays?
Pf apPOL block: -5; mHTT CaM bind: -2

How did Nc1c(C(=O)Nc2nccs2)sc2nc3c(cc12)CCCCC3 do in these assays?
Pf apPOL block: 6; mHTT CaM bind: 64*

Results for COc1ccc(N2CCN(CC(O)COC3CCC(C(C)(C)C)CC3)CC2)cc1 (stereo unspecified) ?
Pf apPOL block: -3; mHTT CaM bind: 34

Results for O=C1C=CC(=O)N1c1ccc(-c2nc3ccccc3o2)cc1 ?
Pf apPOL block: -2; mHTT CaM bind: 53*

Results for CCOC(=O)CC(C)=NNc1ccc([N+](=O)[O-])cc1 ?
Pf apPOL block: -5

Results for Cc1ccc(N2CC(C(=O)NCc3ccccn3)CC2=O)cc1 (stereo unspecified) ?
Pf apPOL block: -19; mHTT CaM bind: 100*

Results for CCc1cccc2c1NC(c1ccc(OC)c([N+](=O)[O-])c1)C1CC=CC21 (stereo unspecified) ?
Pf apPOL block: -7; mHTT CaM bind: 59*

How did O=C(c1c[nH]c2ccccc12)N1CCC2(CC1)NC(=O)N(Cc1ccccc1Cl)C2=O do in these assays?
Pf apPOL block: -7; mHTT CaM bind: 98*

Results for COc1cc2c(cc1NC(=O)C(Cl)Cl)oc1ccccc12 ?
Pf apPOL block: -4; mHTT CaM bind: -10

Results for CC(=O)NC(c1ccc2c(c1)OCO2)c1cc(Cl)c2cccnc2c1O (stereo unspecified) ?
Pf apPOL block: -6; mHTT CaM bind: 100*

Results for O=C1C[C@H]2C=CCc3cccc(c32)CN1Cc1ccc(Br)cc1 ?
Pf apPOL block: -8; mHTT CaM bind: 12

What do the screens show for `O=[N+]([O-])c1ccc(-c2ccc(N=Cc3ccccc3)cc2)cc1`?
Pf apPOL block: 19; mHTT CaM bind: -4

How did Nc1nc2ccccc2n1CCOc1ccc(Cl)cc1 do in these assays?
Pf apPOL block: -2; mHTT CaM bind: 43

What do the screens show for `COc1ccc(N=C(N)C(C#N)=Cc2[nH]c3ccccc3c2O)cc1`?
Pf apPOL block: 2; mHTT CaM bind: 69*

Results for O=C(CSc1ccc(F)cc1)Nc1nnc(Cc2cccs2)o1 ?
Pf apPOL block: -12; mHTT CaM bind: 33

How did CNc1ccc(Cl)c2c1C(=O)c1ccccc1C2=O do in these assays?
Pf apPOL block: 33; mHTT CaM bind: 77*

Results for O=C(c1cc(-c2ccccc2)nc2ccccc12)N1CCCC1 ?
Pf apPOL block: 8; mHTT CaM bind: 8

How did CC1(C)Nc2ccccc2-c2c1ssc2=S do in these assays?
mHTT CaM bind: 40

What do the screens show for `COc1ccc(-c2csc(NCc3ccccc3)n2)cc1`?
mHTT CaM bind: 23

What do the screens show for `COc1ccc(C2=N/C(=C\c3ccccc3Cl)C(=O)O2)cc1Br`?
Pf apPOL block: -3; mHTT CaM bind: 6
